RAD52 anneal inh: RAD52 (human) annealing inhibition. recombinant RAD52 DNA annealing, FRET fluorescence. 360,000 compounds, 0.46% hits. inhibition, % at 18.7 µM. AID 651710. P43351;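 active means every replicate showing at least 50% inhibition; inconclusive means mean inhibition at least 50% but not in every replicate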
Target sequence (P43351 whole entry, looked up): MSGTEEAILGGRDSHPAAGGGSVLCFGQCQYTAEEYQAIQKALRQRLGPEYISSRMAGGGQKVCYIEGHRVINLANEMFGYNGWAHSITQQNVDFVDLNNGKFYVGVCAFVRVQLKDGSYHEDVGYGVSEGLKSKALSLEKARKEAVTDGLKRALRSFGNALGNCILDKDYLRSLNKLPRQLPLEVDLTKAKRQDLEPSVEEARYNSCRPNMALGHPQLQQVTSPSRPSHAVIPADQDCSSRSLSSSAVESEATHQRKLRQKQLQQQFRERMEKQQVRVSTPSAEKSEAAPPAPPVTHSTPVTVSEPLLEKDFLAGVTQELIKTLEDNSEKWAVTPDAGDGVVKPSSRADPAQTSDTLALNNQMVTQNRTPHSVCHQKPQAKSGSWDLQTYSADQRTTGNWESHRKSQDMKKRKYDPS
MLL AF4-AF9 inh: blocks AF4 peptide binding to human AF9; 350,000 compounds, 0.47% hits; inhibition, % at 10 µM; AlphaScreen, biotin-AF4 peptide binding to FLAG-AF9; P42568; AID 651704;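 active means every replicate reaching a set inhibition limit, whatever the replicate mean, cut at about 25% in these data; inconclusive means mean inhibition reaches that limit but some replicates miss it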;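 further: 0% = plate neutral control median and 100% = total signal loss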
PGC1a acetyl inh: PGC1a acetylation modulation, inhibitor mode; U2OS PGC1a acetylation, AlphaScreen anti-acetyl-lysine; with virally co-expressed GCN5 acetyltransferase; inhibition, % at 15.6 µM; 350,000 compounds, 0.17% hits; AID 651687;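 active means every replicate shows inhibition of at least 40%; inconclusive means mean inhibition at least 40% but some replicate below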;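 further: 0% = neutral control wells and 100% = positive control wells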
INS-1E GSIS act: primary screen for activators of insulin secretion dependent on glucose, INS-1E cells, GLuc reporter luminescence; AID 743287; INS-1E GLuc reporter insulin secretion, 2-3 h; 370,000 compounds, 0.61% hits; activation, % at 16.6 µM;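 active means lowest replicate activation of at least 40%, so every replicate reaches that level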;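 further: 0% = median of neutral control wells and 100% = median of IBMX positive control wells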
ERAP1 HTS inh: inhibitors of human ERAP1 aminopeptidase | Q9NZ08 | recombinant ERAP1, Leu-AMC fluorescence, 60 min | inhibition, % at 10.7 µM | 340,000 compounds, 0.15% hits | AID 652197;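 active means mean replicate inhibition of at least 30%, or all replicates individually reaching that 30% level; inactive means mean below 30% and not every replicate reaching it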;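 further: 0% = neutral control wells and 100% = L-leucinethiol positive control wells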
RAD54 branch: inhibitors of human RAD54 branch migration; RAD54 Holliday junction branch migration, FAM/BHQ fluorescence; 360,000 compounds, 0.14% hits; Q92698; inhibition, % at 10.4 µM; AID 602329;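 active means mean normalized replicate activity at least 40 and at least half of replicates scoring 40 or more; inconclusive means only one of the two criteria met; inactive means mean below 40 and under half of replicates reaching 40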;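 further: 0% = median of neutral control wells and 100% = median of positive control wells; inhibitors cause a drop in the FAM fluorescence signal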
The depositor's hits bear a star; ? = inconclusive; . = no result given; ! = not active in a repeat. Shown are actives, neighbours in structure and some others; about 1.4% of the full set was active somewhere.

SMILES	RAD52 anneal inh	MLL AF4-AF9 inh	PGC1a acetyl inh	INS-1E GSIS act	ERAP1 HTS inh	RAD54 branch
COc1cc2cnc(Cl)nc2cc1OC	.	.	3	61*	.	-2
CO[C@@H]1CN(C)C(=O)c2ccc(NS(=O)(=O)CC(F)(F)F)cc2OC[C@@H](C)N(C)C[C@@H]1C	8	-1	6	20	0	-13
Cc1ccc(C)c(C(=O)Nc2nc3ccccc3[nH]2)c1	-13	-3	1	45*	-2	8
COc1ccc(-c2ccc(SCC(=O)NCc3ccco3)nn2)cc1OC	.	.	-16	62*	.	.
Cc1ccc(NCc2ccccc2)cc1	-16	-4	.	7	-3	.
CC(=O)Nc1ccc2c(c1)Cc1cc(N3C(=O)C=CC3=O)ccc1-2	-33	-7	11	39	34*	6
COc1cc(OC)c2c(-c3ccccc3)cc(=O)oc2c1C(CCN1CCCC(C)C1)c1ccc2c(c1)OCO2 (stereo not drawn)	17	32*	.	4	.	2
CCOC(=O)CCCCC(=O)c1[nH]c(=O)[nH]c1CSCCO	3	77*	-4	15	-2	15
C[C@@H]1CCCCO[C@H](CN(C)Cc2ccccc2)[C@H](C)CN([C@@H](C)CO)C(=O)c2cc(NS(=O)(=O)c3ccc(Cl)cc3)ccc2O1	54*	10	2	-26	0	0
O=C(C[C@@H]1C=C[C@@H](NS(=O)(=O)c2ccccc2)[C@H](CO)O1)NCc1ccncn1	-16	-3	4	10	1	-2
CCOc1ccccc1OCCCC(=O)Nc1ccc(S(=O)(=O)Nc2cc(C)nc(C)n2)cc1	-7	-1	-4	12	30*	-18
CC(=O)N[C@H]1CC[C@@H](CCNC(=O)C2CC2)O[C@@H]1CO	-12	-2	-1	-1	0	4
CS(=O)(=O)c1ccc(C(=O)OCC(=O)NC23CC4CC(CC(C4)C2)C3)cc1[N+](=O)[O-]	-3	2	5	-2	10	.
COc1ccc(NC(=O)COC(=O)CNC(=O)C2CCCCC2)cc1OC	5	-4	6	59*	0	-13
COc1ccc(/C=N/Nc2cc(N(C)C)nc(N(C)C)n2)cc1	7	28*	.	-13	0	.
CC1CCN(Cc2c(C(=O)N/N=C/c3cc(Br)ccc3O)nnn2-c2nonc2N)CC1	2	1	11	1	-2	-1
COCCNC(=O)C[C@H]1C=C[C@H](NC(=O)NC2CCCC2)[C@H](CO)O1	-6	-2	0	3	-1	2
CCCNC(=O)N1CCC2(CC1)CN(C(C)=O)[C@@H](CO)c1c2c2ccc(OC)cc2n1C	.	.	.	17	.	.
CN1CCN(C(=O)C[C@H]2C[C@@H]3c4cc(NC(=O)C5CCC5)ccc4O[C@@H]3[C@@H](CO)O2)CC1	-5	1	0	20	0	1
Cc1ccc(S(=O)(=O)NCc2csc(-c3cccs3)n2)cc1	-9	-3	.	48*	0	.
C[C@H]1CN=C(N(C)C)N1CC1CCCC1	-6	4	-16	54*	-4	-4
O=C(Nc1nccs1)c1cc(N2CCOCC2)nc2ccccc12	.	.	-1	46*	.	-6
CN(C)C(=S)Nc1ccc([N+](=O)[O-])cc1	.	.	.	68*	.	.
CCOC(=O)c1ccc(NC(=O)/C=C/c2cccs2)cc1	-9	9	-11	1	-2	.
COc1cccc(-c2cc(C(F)(F)F)nc(-n3cncn3)n2)c1	.	.	-1	65*	.	-1
SMILES	RAD52 anneal inh	MLL AF4-AF9 inh	PGC1a acetyl inh	INS-1E GSIS act	ERAP1 HTS inh	RAD54 branch
CC(C)n1c(=O)[nH]c2ccccc21	2	0	-2	18	-1	-4
O=[N+]([O-])c1ccc2c(c1)C(N1CCN(CCO)CC1)Cc1ccc(F)cc1S2 (stereo not drawn)	3	16	-4	.	1	10
COC(=O)c1scc(C)c1NC(=O)CC1NCCNC1=O (stereo not drawn)	-5	-15	6	60*	-2	0
O=C(Cc1ccccn1)N1CC(=O)N2[C@@H](CO)[C@H](c3ccc(C#CC4CCCC4)cc3)[C@@H]2C1	-3	4	.	2	32*	.
CO[C@@H]1CN(C)C(=O)c2cc(NC(=O)C3CCC3)ccc2OC[C@H](C)NC[C@H]1C	-3	0	.	0	0	11
COCCOC(=O)c1c(C)n(C)c2ccc(OC(=O)c3c(OC)cccc3OC)cc12	-2	-5	3	15	-2	-5
Cc1[nH]c2ccccc2c1/C=N/Nc1ccccc1[N+](=O)[O-]	-1	50*	-3	-25	-4	.
COc1cccc(C#Cc2ccc([C@H]3[C@@H](CO)N4C(=O)CN(C(C)=O)C[C@@H]34)cc2)c1	-13	-3	-14	17	0	.
CC(=O)Nc1ccc(Cl)c(-c2nc3ncccc3o2)c1	-12	0	-6	58*	-1	8
CCCc1ccc(-c2cc(NC(=O)Cc3c[nH]c4ccccc34)ccc2Nc2cccnc2)cc1	5	.	.	.	1	.
COc1ccc2c3c([nH]c2c1)[C@H](CO)N(Cc1ccccc1F)CC31CN(C)C1	.	14	8	-9	.	.
CS(=O)(=O)Nc1ccc(C(=O)NCCC2=CCCCC2)cc1	.	.	5	.	.	2
CC(=O)Nc1ccc2c(c1)C(=O)N(C)[C@H]1CC[C@H](CC(=O)Nc3cccc(F)c3)O[C@@H]1CO2	5	-8	1	-2	0	.
CCN(CCO)Cc1csc2cc(C)ccc12	-1	2	.	47*	0	.
C[C@@H]1CN([C@H](C)CO)C(=O)CCCn2nncc2CO[C@@H]1CN(C)S(=O)(=O)c1cn(C)cn1	-8	-1	101*!	-3	-8	-18
O=C(O)CSc1nnc(NC(=O)CN2CCOCC2)s1	-8	-3	.	96*	2	-3
CC(C)NC(=O)Nc1ccc2c(c1)C(=O)N([C@@H](C)CO)C[C@@H](C)[C@@H](CN(C)S(=O)(=O)c1ccccc1)OCCCC[C@H](C)O2	5	0	105*	-8	-2	4
COc1ccccc1CNC(=O)C[C@H]1CC[C@@H]2[C@H](COC[C@@H](O)CN2Cc2ccc3c(c2)OCO3)O1	-2	0	-4	-3	-1	2
COc1ccc2c(c1OC)C(=O)N1c3ccccc3SC21 (stereo not drawn)	.	.	-2	115*	.	-5

Bioassay records from PubChem.
